Assay results as given in PubChem BioAssay (Tox21).
“And” between values parts separate entries of the source, which are not always exact repeats. Equal entries are not always repeated. Inconclusive results are not listed. A call without a number means that no potency is given here. The source made the active and inactive calls. Unless noted, the call rests on the fitted dose curve; in most records, active means well fitted curve in the direction sought with a large enough effect in the repeat runs; inconclusive means weak or mixed curves; inactive means no such curve, though single readings can be large; an effect the other way counts as inactive or inconclusive.

How the values were obtained:
[1] = qHTS assay for small molecule agonists of the p53 signaling pathway (AID 651631; calls by dose curve; further: nearly all actives have a fitted effect of over 15% in size; further: potency means the concentration at half of the fitted maximal effect)
How it was run: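 We treat p53RE-bla HCT-116 cells with compounds for 16 h at 37 °C, add LiveBLAzer B/G FRET substrate for 2 h at room temperature, and measure fluorescence intensity.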

[2] = qHTS assay for small molecules that induce genotoxicity in human embryonic kidney cells expressing luciferase-tagged ATAD5 (AID 651632); further: nearly all actives have a fitted effect of over 15% in size
How it was run: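 Cells were seeded at 2,000 per well, dosed with compound, and incubated 16 hr at 37C in 5% CO2. Luciferase activity was then quantified after a 30 min room-temperature incubation with Amplite.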

[3] = qHTS assay for small molecule agonists of the p53 signaling pathway - cell viability (AID 651633; calls by dose curve;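 further: p53RE-bla HCT reporter cells with a stable beta-lactamase p53 reporter; series mostly up to about 83 µM; nearly all actives have a fitted effect of over 30% in size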)
How it was run: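 p53RE-bla cells, seeded at 4,000 per well and rested 5 h at 37 C/5% CO2, received compounds in DMSO for 16 h at 37 C. CellTiter-Glo was then added, and luminescence was read after 30 min at room temperature to gauge cytotoxicity.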

[4] = qHTS assay for small molecules that induce genotoxicity in human embryonic kidney cells expressing luciferase-tagged ATAD5 - cell viability (AID 651634; calls by dose curve; further: nearly all actives have a fitted effect of over 25% in size)
How it was run: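 Cells (HEK293T, luciferase-tagged ATAD5) are seeded at 2,000 per well, dosed with compound or DMSO vehicle, and incubated 15.5 hr at 37C and 5% CO2. CellTiter-Fluor is added for 30 min before fluorescence is measured.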

[5] = qHTS assay for small molecule disruptors of the mitochondrial membrane potential - cell viability (AID 720634; calls by dose curve;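 further: human HepG2 liver cancer cells; series mostly up to about 83 µM; nearly all actives have a fitted effect of over 20% in size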)
How it was run: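 Cytotoxicity was measured by ATP quantitation in HepG2 wells that had first been treated with compound for 1 hr and stained with m-MPI dye; CellTiter-Glo incubation was 30 min at room temperature.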

[6] = qHTS assay for small molecule disruptors of the mitochondrial membrane potential (AID 720635); further: potency means the concentration at half of the fitted maximal effect
How it was run: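 HepG2 cells (2,000/well) attached overnight at 37C, then took compound for 1 hr at 37C, 5% CO2. Mito-MPS dye was added for 30 min; fluorescence was read at 490/535 nm (monomers) and 540/590 nm (aggregates).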

[7] = qHTS assay to test for compound auto fluorescence at 590 nm (red) in HepG2 cells (AID 720674)
How it was run: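 Intrinsic compound fluorescence in the red window (Ex/Em 540/590 nm) is measured in attached HepG2 cells exposed for 1 hr, DMSO vehicle as baseline, benchmarked to Rose Bengal sodium.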

[8] = qHTS assay to test for compound auto fluorescence at 460 nm (blue) in HEK293 cells (AID 720678)
How it was run: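 Blue read-out at excitation 405 nm and emission 460 nm follows overnight compound exposure of HEK293 cells at 37C in 5% CO2. Activity is given as auto fluorescence equivalency to triamterene.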

[9] = qHTS assay to test for compound auto fluorescence at 535 nm (green) in HEK293 cells (AID 720680)
[10] = qHTS assay to test for compound auto fluorescence at 460 nm (blue) in HEK293 cell free culture (AID 720681)
How it was run: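 Test compounds were pinned into cell-free culture medium (DMEM with 10% FBS) and fluorescence was read directly at Ex/Em 405/460 nm. Signals were expressed as fluorescence equivalents of triamterene, with DMSO vehicle as control.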

[11] = qHTS assay to test for compound auto fluorescence at 535 nm (green) in HEK293 cell free culture (AID 720682)
How it was run: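 Green-channel intensity (Ex/Em 485/535 nm) was recorded from compound-treated wells containing only DMEM with 10% FBS. Fluorescein provided the equivalency standard.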

[12] = qHTS assay to test for compound auto fluorescence at 590 nm (red) in HepG2 cell free culture (AID 720684)
How it was run: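 Readout: intrinsic compound fluorescence at 590 nm emission after 540 nm excitation, scaled to Rose Bengal sodium. Matrix was cell-free MEM with 10% FBS; DMSO vehicle wells served as control.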

[13] = qHTS assay to test for compound auto fluorescence at 460 nm (blue) in HepG2 cell free culture (AID 720685)
How it was run: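 Cell-free plates of MEM plus 10% FBS received 23 nL compound or DMSO vehicle; blue-channel (405/460 nm) intensity scored against triamterene as reference fluorophore.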

[14] = qHTS assay to test for compound auto fluorescence at 535 nm (green) in HepG2 cell free culture (AID 720686)
[15] = qHTS assay to test for compound auto fluorescence at 460 nm (blue) in HepG2 cells (AID 720687)
How it was run: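 Cells (2,000/well in MEM with 10% FBS) attached overnight at 37 C, then were exposed to compound or DMSO for 1 hr at 37 C, 5% CO2. Fluorescence read at Ex/Em 405/460 nm, expressed as triamterene-equivalent signal.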

[16] = qHTS assay to test for compound auto fluorescence at 590 nm (red) in HEK293 cells (AID 720679)
How it was run: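 Red channel, Ex/Em 540/590nm; signal expressed as equivalency to Rose Bengal sodium. HEK293, 2,000 cells/well, 10% dialyzed FBS; 23 nL compound pinned after 4-5 hr attachment; overnight 37C/5% CO2 before reading.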

[17] = qHTS assay to test for compound auto fluorescence at 590 nm (red) in HEK293 cell free culture (AID 720683)
How it was run: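 Tox21 10K library compounds were pinned into cell-free DMEM with 10% FBS and fluorescence was read at excitation 540 nm. Activity is expressed as Rose Bengal sodium equivalency.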

[18] = qHTS assay to test for compound auto fluorescence at 535 nm (green) in HepG2 cells (AID 720675)
[19] = biological target: Glucocorticoid receptor (Homo sapiens) (UniProt P04150); test: qHTS assay to identify small molecule agonists of the glucocorticoid receptor (GR) signaling pathway (AID 720691; active means well fitted activation curve with a large enough effect in the signal ratio in the repeat runs, not every such curve was filed as active; the % refers to the signal ratio)
Sequence of Glucocorticoid receptor (Homo sapiens) (P04150 whole entry, looked up): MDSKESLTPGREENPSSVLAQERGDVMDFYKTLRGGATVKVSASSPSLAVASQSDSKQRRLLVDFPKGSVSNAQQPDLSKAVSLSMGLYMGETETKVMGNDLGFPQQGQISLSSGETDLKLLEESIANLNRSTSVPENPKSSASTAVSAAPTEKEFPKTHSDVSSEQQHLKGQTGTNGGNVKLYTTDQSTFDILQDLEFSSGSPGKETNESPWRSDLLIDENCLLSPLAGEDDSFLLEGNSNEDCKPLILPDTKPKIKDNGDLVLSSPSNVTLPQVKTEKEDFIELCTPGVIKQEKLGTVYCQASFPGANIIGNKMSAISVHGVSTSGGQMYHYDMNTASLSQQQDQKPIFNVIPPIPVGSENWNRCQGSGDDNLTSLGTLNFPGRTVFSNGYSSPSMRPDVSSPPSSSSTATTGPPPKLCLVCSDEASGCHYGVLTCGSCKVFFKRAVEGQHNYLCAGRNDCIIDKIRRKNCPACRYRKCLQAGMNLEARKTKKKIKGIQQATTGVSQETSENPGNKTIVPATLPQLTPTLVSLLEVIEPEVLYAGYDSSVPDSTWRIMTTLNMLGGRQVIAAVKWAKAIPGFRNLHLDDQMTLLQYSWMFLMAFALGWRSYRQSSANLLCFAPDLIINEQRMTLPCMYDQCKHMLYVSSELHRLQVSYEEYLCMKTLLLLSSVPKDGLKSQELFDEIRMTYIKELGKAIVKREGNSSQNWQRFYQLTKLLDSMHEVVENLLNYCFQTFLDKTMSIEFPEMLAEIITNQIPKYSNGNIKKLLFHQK
How it was run: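 Steps: seed GR-bla HeLa cells, incubate 4 h at 37 C/5% CO2; pin-transfer DMSO-dissolved compounds; incubate 18 h at 37 C; add LiveBLAzer B/G FRET substrate; after 2 h at room temperature, measure fluorescence.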

[20] = biological target: Glucocorticoid receptor (Homo sapiens) (UniProt P04150); test: qHTS assay to identify small molecule antagonists of the glucocorticoid receptor (GR) signaling pathway (AID 720692; active means well fitted inhibition curve with a large enough effect in the signal ratio in the repeat runs, not every such curve was filed as active; the % refers to the signal ratio)
How it was run: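 Antagonism was scored as loss of dexamethasone-driven (5 nM final) reporter signal in HeLa cells bearing a glucocorticoid response element–beta-lactamase construct, after 18 h compound exposure at 37 C and 2 h FRET substrate loading.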

| SMILES | Potency [1] | Potency [2] | Potency [3] | Potency [4] | Potency [5] | Potency [6] | Potency [7] | outcome [8] | Potency [9] | outcome [10] | Potency [11] | Potency [12] | outcome [13] | Potency [14] | outcome [15] | Potency [16] | Potency [17] | Potency [18] | Potency [19] | Potency [20] |
| --- | --- | --- | --- | --- | --- | --- | --- | --- | --- | --- | --- | --- | --- | --- | --- | --- | --- | --- | --- | --- |
| O=C1c2cccc(O)c2C(=O)c2c(O)cccc21 | 19.5 µM (active) | inactive | inactive | inactive | inactive | 2.37 µM (active) and 3.1 µM (active) | inactive | inactive | inactive | inactive | inactive | inactive | inactive | inactive | inactive |  |  |  |  |  |
| COC(=O)c1ccccc1 | inactive | inactive | inactive | inactive | inactive | inactive | inactive | inactive | inactive | inactive |  | inactive | inactive | inactive | inactive | inactive | inactive |  |  |  |
| Brc1cc(Oc2cc(Br)c(Br)c(Br)c2Br)c(Br)c(Br)c1Br | inactive | inactive | inactive | inactive | inactive |  | inactive | inactive | inactive | inactive | inactive | inactive | inactive | inactive | inactive | inactive | inactive | inactive | inactive | inactive |
| O=C(OCc1ccccc1)c1ccccc1O | inactive |  | inactive |  | inactive | 61.1 µM (active) |  | inactive | inactive | inactive | inactive | inactive | inactive | inactive | inactive | inactive | inactive |  | inactive | inactive |
| CCCCC(CC)COC(=O)c1ccc(N(C)C)cc1 (stereo unspecified) | inactive | inactive | inactive |  | inactive |  | inactive | inactive | inactive | inactive | inactive | inactive | inactive | inactive | inactive | inactive |  | inactive | inactive | inactive |
| CC1=CCC(C(C)(C)O)CC1 (stereo unspecified) | inactive | inactive | inactive | inactive |  |  | inactive | inactive | inactive | inactive | inactive | inactive | inactive | inactive | inactive | inactive | inactive | inactive |  |  |
| CN(C)CCN(Cc1cccs1)c1ccccn1 | inactive | inactive | inactive |  | inactive | inactive | inactive | inactive | inactive | inactive | inactive | inactive | inactive | inactive | inactive |  |  | inactive | inactive | inactive |
